We go through seven compounds from PubChem BioAssay (NCI).

Test systems include NCI-H23 lung; NCI-H226 lung; NCI-H322M lung; HOP-62 NSCLC; NCI-H460 lung; HOP-92 NSCLC; NCI-H522 lung; A549/ATCC NSCLC; 786-0 renal; COLO 205 colon; DU-145 prostate; K-562 leukemia; MALME-3M melanoma; MDA-MB-231 breast; RXF 393 renal; SF-268 CNS; SF-295 CNS; SF-539 CNS; UACC-257 melanoma; M14 melanoma.
Common to all, as to test: NCI-60 one-dose screen, 48 h (100 = growth as untreated, 0 = no growth, -100 = all killed)
Common to all, as to details: 10 µM unless noted

Molecules are shown by their SMILES. Compounds without any hit were thinned out: in the full panel of roughly 83,000, 20% have a hit.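 Single-concentration screen, 48 h exposure, 96-well plates. Endpoint: percent growth. Below 10 = active.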 Unmarked numbers belong to inactive results. Active and inactive are the calls of the source.

`Cc1nc(/N=C(\N)NC(=O)Nc2cccc(Cl)c2)sc1C`: the growth is 73.2% in the assay with NCI-H23 lung; 90.2% in the assay with NCI-H226 lung; 92% in the assay on NCI-H322M lung; 71% in the assay with HOP-62 NSCLC; 66% in the assay on NCI-H460 lung; 89.5% in the assay with HOP-92 NSCLC. The growth is 38.9% in the assay on NCI-H522 lung; 70.1% in the assay on A549/ATCC NSCLC; 97.8% with 786-0 renal; 67.3% with COLO 205 colon; 90% with DU-145 prostate; 17% with K-562 leukemia. In addition, the growth with MALME-3M melanoma was 62%; in the assay with MDA-MB-231 breast, 87.9%; with RXF 393 renal, 87.8%; in the assay with SF-268 CNS, 89.5%; in the assay with SF-295 CNS, 77.2%; in the assay with SF-539 CNS, 78.3%. Further, the growth was 71.7% in the assay on UACC-257 melanoma and 50.5% in the assay on M14 melanoma.
For `COc1ccc2nc(NCCCNCCO)c3sc4ccc(F)cc4c(=O)c3c2c1`, the growth was 62.7% in the assay on NCI-H23 lung; 87.9% in the assay on NCI-H226 lung; 67.8% in the assay on NCI-H322M lung; 74% in the assay with HOP-62 NSCLC; -72.8% (active) in the assay with NCI-H460 lung; 12.2% in the assay on HOP-92 NSCLC. Also, the growth with NCI-H522 lung was 45.6%; with A549/ATCC NSCLC it was 49.2%; with 786-0 renal it was 56.7%; in the assay with COLO 205 colon, -49.3% (active); in the assay on DU-145 prostate, -49.7% (active); in the assay with K-562 leukemia, -36.8% (active). For the same compound, the growth with MALME-3M melanoma is 91.8%; in the assay on MDA-MB-231 breast, -26.7% (active); in the assay on RXF 393 renal, 44.4%; with SF-268 CNS it was 47.2%; in the assay on SF-295 CNS, 84.6%; with SF-539 CNS, -88.9% (active). In addition, the growth in the assay on UACC-257 melanoma is 95.4%; with M14 melanoma, -57.1% (active).
`O=C(CS(=O)c1oc(-c2cccs2)nc1S(=O)(=O)c1ccc(Br)cc1)c1ccccc1` (stereo not given): the growth in the assay on NCI-H23 lung is 92.6%; with NCI-H226 lung, 80.8%; in the assay on NCI-H322M lung, 97.7%; in the assay on HOP-62 NSCLC it was 84.6%; in the assay on NCI-H460 lung, 93.6%; in the assay on HOP-92 NSCLC, 76%. The growth with NCI-H522 lung is 81.4%; with A549/ATCC NSCLC, 96.6%; with 786-0 renal, 98.7%; in the assay with COLO 205 colon, 106%; with DU-145 prostate it was 104%; in the assay on K-562 leukemia, 95.3%. Besides, the growth with MALME-3M melanoma was 119%; with MDA-MB-231 breast, 105%; in the assay with RXF 393 renal, 105%; with SF-268 CNS, 99.2%; in the assay with SF-295 CNS, 101%; in the assay on SF-539 CNS it was 87%. Besides, the growth with UACC-257 melanoma is 98.8%; with M14 melanoma, 99.5%.
On to `O=[N+]([O-])c1ccc(Cl)c(-c2cc(CCCCO)on2)c1`, for which the growth is 101% with NCI-H23 lung; 93.5% in the assay with NCI-H226 lung; 96.3% in the assay on NCI-H322M lung; 106% in the assay on HOP-62 NSCLC; 109% in the assay on NCI-H460 lung; 94.2% in the assay with HOP-92 NSCLC. Besides, the growth with NCI-H522 lung was 93.8%; in the assay with A549/ATCC NSCLC, 92.9%; in the assay on 786-0 renal, 98.6%; with COLO 205 colon it was 131%; with DU-145 prostate it was 111%; in the assay on K-562 leukemia, 102%. In addition, the growth in the assay with MALME-3M melanoma was 102%; in the assay with MDA-MB-231 breast, 103%; in the assay on RXF 393 renal, 99.2%; in the assay on SF-268 CNS, 99.3%; in the assay on SF-295 CNS, 111%; in the assay with SF-539 CNS, 96.7%. Moreover, the growth in the assay on UACC-257 melanoma was 117%; with M14 melanoma, 110%.
`O=[N+]([O-])c1ccc(Oc2nc(Nc3ccc(O[C@H]4CO[C@H]5[C@@H]4OC[C@@H]5O)c(Cl)c3)ncc2F)c(Cl)c1`: the growth is 25.7% with NCI-H23 lung; 19.5% in the assay on NCI-H226 lung; 29.9% in the assay on NCI-H322M lung; 23.2% with HOP-62 NSCLC; 22.7% in the assay on NCI-H460 lung; -7.77% (active) in the assay with HOP-92 NSCLC. Also, the growth in the assay with NCI-H522 lung was 8.06% (active); in the assay with A549/ATCC NSCLC, 40%; in the assay on 786-0 renal, 21.4%; with COLO 205 colon it was 33.3%; with DU-145 prostate it was 27.3%; in the assay on K-562 leukemia, 22.2%. In addition, the growth in the assay with MALME-3M melanoma was 18.6%; with MDA-MB-231 breast it was 26.8%; in the assay with RXF 393 renal, 13.6%; in the assay on SF-268 CNS, 31.6%; with SF-295 CNS, 26.4%; in the assay on SF-539 CNS, 19.5%. Besides, the growth in the assay on UACC-257 melanoma was 43.9%; with M14 melanoma, 23.9%.
Take `CCCC1CCC(O)(C(C)(O)C(=O)NC2C(=O)N3NCCCC3C(=O)N(O)C(C)C(=O)N3NCCCC3C(=O)N3NCC(O)CC3C(=O)NC(C)C(=O)OC2C(C)C)OC1CC` (stereo not given): the growth with NCI-H23 lung is -85.9% (active); in the assay on NCI-H226 lung it was -53.6% (active); in the assay on NCI-H322M lung, -90.8% (active); with HOP-62 NSCLC it was -76% (active); in the assay with NCI-H460 lung it was -82.4% (active); with HOP-92 NSCLC, -61.5% (active). For the same compound, the growth with NCI-H522 lung is -25% (active); in the assay with A549/ATCC NSCLC it was -66.4% (active); with 786-0 renal, -78.6% (active); in the assay with COLO 205 colon, -89% (active); with DU-145 prostate, -99% (active); in the assay with K-562 leukemia, -61.6% (active). For the same compound, the growth with MALME-3M melanoma is -71.7% (active); in the assay on MDA-MB-231 breast, -66.3% (active); with RXF 393 renal it was -54.3% (active); in the assay on SF-268 CNS, -82.1% (active); in the assay on SF-295 CNS, -85.3% (active); in the assay on SF-539 CNS, -95.1% (active). In addition, the values for the growth in the assay on UACC-257 melanoma and in the assay on M14 melanoma were -83.3% (active) and -60.9% (active), respectively.
As to `Brc1ccc2[nH]cc(-c3nc(-c4c[nH]c5ccncc45)cs3)c2c1`, the growth is -41.6% (active) with NCI-H23 lung; 89.7% in the assay on NCI-H226 lung; -18.6% (active) in the assay on NCI-H322M lung; -79.1% (active) in the assay with HOP-62 NSCLC; -91.1% (active) with NCI-H460 lung; -34.3% (active) with HOP-92 NSCLC. Besides, the growth was -68.4% (active) in the assay with NCI-H522 lung; -77.6% (active) in the assay with A549/ATCC NSCLC; -91.3% (active) with 786-0 renal; -76.4% (active) with COLO 205 colon; -91.4% (active) with DU-145 prostate; -61.5% (active) in the assay with K-562 leukemia. Besides, the growth with MALME-3M melanoma is -83.6% (active); with MDA-MB-231 breast, -84.4% (active); in the assay with RXF 393 renal, -91.8% (active); with SF-268 CNS, -65.7% (active); with SF-295 CNS it was -84.8% (active); with SF-539 CNS, -94.9% (active). Besides, the growth in the assay with UACC-257 melanoma is -23.2% (active); in the assay on M14 melanoma it was -73.3% (active).
